Most compounds without a hit are left out; they make up all but 13% or so of the library.
4MU fluor – 4-MU region autofluorescence; compound autofluorescence, 340/450 nm, 4-MU equivalents; active compounds read high; max dye-equivalent concentration, M; 59,000 compounds, 11% hits; AID 589; in the data active = max dye-equivalent concentration above about 10 nM; inconclusive = mostly about 1.1 nM to 9.6 nM
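Intrinsic fluorescence at 340/450 nm (ex/em) was read after 15 min at room temperature in pH 8.0, 100 mM Tris. Each compound concentration expressed as 4-MU-equivalent concentration from a six-point 4-MU standard series on each plate.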
HADH2 inh – blocks human hydroxyacyl-CoA dehydrogenase type II; Q99714; recombinant HADH2, NADH fluorescence, beta-hydroxybutyryl-CoA; Potency, µM (highest dose often 57.1 µM), without a hit: at the top dose activity change, negative = inhibition, actives largely listed as inhibitors; 73,000 compounds, 3.4% hits; AID 886; note: potency is the fitted concentration of half-maximal effect; % is set by controls: 0 for no effect and ±100 for the full control effect; nearly all actives have a fitted effect of over 60% in size
Target sequence (Q99714 whole entry, looked up, one chain of several): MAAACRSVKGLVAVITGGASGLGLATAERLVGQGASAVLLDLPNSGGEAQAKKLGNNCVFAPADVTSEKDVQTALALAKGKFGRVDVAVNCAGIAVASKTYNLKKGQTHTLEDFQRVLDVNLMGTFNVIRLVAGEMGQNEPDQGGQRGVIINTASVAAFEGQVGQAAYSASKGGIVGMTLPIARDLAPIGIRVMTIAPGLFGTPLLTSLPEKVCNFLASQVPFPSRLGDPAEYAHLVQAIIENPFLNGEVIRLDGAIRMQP
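Read-out: 360 nm excitation, 450 nm emission, kinetic over 4 min. Conditions: His-tagged human HADH2 20 nM, pH 9.0 Tris with Tween-20, 1 mM NAD+, 90 uM beta-hydroxybutyryl-CoA.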
AID923 – qHTS Assay for Allosteric/Competitive Inhibitors of Caspase-1: Spectroscopic Profiling in AFC Spectral Region | 75,000 compounds, 1.1% hits | Potency, µM (doses to about 57.5 µM), without a hit: top-dose fluorescence increase, usual class: activators | compound fluorescence, AFC spectral region (405/520 nm) | AID 923, 2007; note: potency is the fitted concentration of half-maximal effect; 0% is about no effect
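Titrations up to 57 uM read every 20 sec for 3 min (405/520 nm) with 50 nM caspase 1 and 5 uM Ac-WEHD-AFC, pH 7.5 HEPES buffer. Fluorescence-vs-time intercept gave baseline, scaled against on-plate AFC standard.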
A350 autofl – compound fluoresces in the Alexa 350 spectral region; Compound autofluorescence, 340/450 nm, Alexa 350 dye-equivalents; active compounds read high; max dye-equivalent concentration, M; 59,000 compounds, 11% hits; AID 590; in the data active = max dye-equivalent concentration above about 10 nM; inconclusive = mostly about 1.1 nM to 9.6 nM
HSD17B inhib – HSD17B dehydrogenase inhibition; Q99714; recombinant HSD17B10, NADH fluorescence kinetic; Potency, µM (top dose mostly 57.1 µM), for inactives: at the top dose activity change, negative = inhibition, actives largely listed as inhibitors; 75,000 compounds, 7.6% hits; AID 893;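 note: the protocol describes HADH2 (HSD17B10) and not the HSD17B4 of the title; potency is the fitted concentration of half-maximal effect; % is set by controls: 0 for no effect and ±100 for the full control effect; nearly all actives have a fitted effect of over 70% in size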
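His-tagged E. coli-expressed HADH2 at 20 nM in 100 mM Tris-HCl pH 9.0 with 0.01 % Tween-20, preincubated 15 min with compound at room temperature. Reaction with 1 mM NAD+ and 90 uM beta-hydroxybutyryl coenzyme A; NADH fluorescence (360/450 nm) read kinetically over 4 min, last minus first point.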
Active calls of the source: *; i = inactive; ? = inconclusive; · = no result shown; [ ] = another dose, or the depositor's remark. Unless noted, calls come from the whole dose curve; as a rule, active = well fitted curve in the direction sought with a large enough effect; inconclusive = small, poorly fitted or top-dose-only effect, or another doubt; inactive = no such curve, though single readings can be large; an effect the other way counts as inactive or inconclusive.

SMILES | 4MU fluor | HADH2 inh | AID923 | A350 autofl | HSD17B inhib
CC1=CC(C)C2C(=O)N(CCCN(C)C)C(=O)C2C1 (centres undefined) | 1.7e-08M* | 8% | 0% | 1.4e-08M* | -6%
O=C(c1ccncc1)N(Cc1cc2ccccc2[nH]c1=O)C1CCCCC1 | i | 3% | -1% | i | -24%
COc1cc(NC(=O)c2ccc3c(c2)OCO3)c2ncccc2c1 | 6.8e-08M* | -27% | -2% | 6.5e-08M* | 25µM*
CCOC(=O)CCN1C(=O)[C@H]2[C@H]3[C@H](O)[C@H](O)C/C(=N/NC(=O)OCC)[C@H]3CC[C@@H]2C1=O | · | 2%[11.4 µM] | 0%[11.5 µM] | · | 0%[11.4 µM]
c1ccc(-c2nc(NCC3CCCO3)c3ccccc3n2)nc1 (centres undefined) | i | · | · | i | ·
C[C@@H](C(=O)O)c1ccc(C(=O)c2ccccc2)s1 | i | -14%[25.6 µM] | -3%[25.7 µM] | i | -8%[25.6 µM]
CC(=O)OC1c2ccccc2C(=O)N1c1ccccc1C (centres undefined) | · | 5% | -2% | · | 6%
Cc1nn(-c2ccccc2)c(C)c1CCC(=O)O | · | -2% | -1% | · | 8%
CC(C)C12CN3CC(C(C)C)(CN(C1)C3c1ccc3c(c1)OCO3)C2=O (centres undefined) | i | 5% | 1% | i | 4%
CCCn1c(-c2ccccc2)nc2c(=O)n(C)c(=O)[nH]c21 | · | 13µM* | 0% | · | 32µM*
COc1ccc(OC)c(C2C(C(=O)c3cccs3)=C(O)C(=O)N2c2cc(C)on2)c1 (centres undefined) | ? | -6% | -1% | 1.1e-08M* | -3%
COCCn1c(=O)[nH]c2cc(C(=O)NCCCN3CCN(c4ccc(F)cc4)CC3)ccc2c1=O | 1.6e-08M* | ? | 2% | 1.6e-08M* | 32µM*
COC(=O)C1CCN(Cc2cc(=O)oc3cc(OC)ccc23)CC1 | 1.3e-08M* | -2% | 0% | 2e-08M* | -24%
CCCn1nc(CC(=O)O)c2ccccc2c1=O | ? | 27% | 2% | 1.2e-08M* | 5%
CS[C@]12C(=O)C[C@]3(C)[C@@H](CC[C@@]3(O)C(=O)CO)[C@@H]1CCC1=CC(=O)CC[C@]12C | i | -5%[11.4 µM] | 0%[11.5 µM] | i | -2%[11.4 µM]
O=C1CC(c2cccc(Cl)c2)Cc2nc(N3CCN(c4ccccc4)CC3)ncc21 (centres undefined) | 4.5e-08M* | ? | 1% | ? | 1%
C[C@@H](C(=O)NCc1cccc2ccccc12)[C@H]1C[C@]1(C)[C@H](NC(=O)OCc1ccccc1)c1ccccc1 | · | 10% | -4% | · | 32µM*
Cc1cc(-c2ccccc2)n2ncc(C#N)c2n1 | · | ? | 5% | · | 25µM*
COC(=O)C1=C(C)NC(C)=C(C(=O)OC)C1c1cc2ccc(C)cc2[nH]c1=O | 2.3e-08M* | -5% | 2% | 2.1e-08M* | ?
CCN[C@@H]1C[C@H](C)S(=O)(=O)c2sc(S(N)(=O)=O)cc21 | i | 1%[25.6 µM] | -3%[25.7 µM] | i | 2%[25.6 µM]
N#Cc1cnn(-c2ccccc2)c1N | i | -3% | 6% | i | 3%
CC1(C)Cc2c(sc3nc(-c4cc5ccccc5o4)n(N)c(=O)c23)CO1 | 1.2e-07M* | 0% | 2% | 1.2e-07M* | -2%
O=c1c2ccccc2ncn1Cc1ccco1 | i | · | · | i | ·
O=C(CCC1CCCCC1)Nc1ccccc1O | ? | ? | -3% | ? | -19%
Cc1cccc(-n2c(=O)[nH]c3c(C(N)=O)nc(C(C)C)nc32)c1 | 1.4e-07M* | 13µM* | 6% | 1.4e-07M* | 25µM*
CCCn1c(=O)c2ccccc2n2c(SCCOc3ccccc3)nnc12 | i | -4% | 0% | i | -7%
O=C(O)c1cccc(C[C@H](Br)C(=O)O)c1 | i | -12%[11.4 µM] | 0%[11.5 µM] | i | -1%[11.4 µM]
C[C@]12CCC(=O)C=C1CC[C@@H]1[C@@H]2CC[C@@]2(C)[C@H]1CC[C@]2(O)C(=O)CO | i | -3% | -1% | i | 25µM*
NC(=O)c1ccccc1N=Cc1ccccn1 | 4.5e-07M* | 32µM* | 3% | 3.3e-07M* | 32µM*
Cc1cc(NC(=O)CSc2nc3ccccc3c(=O)n2Cc2ccccc2)no1 | i | -4% | 0% | i | 3%

Bioassay records as filed in PubChem.
